# Data taken from PubChem BioAssay (NCI).
# Compounds without any hit were thinned out: in the full panel of roughly 83,000, 20% have a hit.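 Growth was measured after 48 h exposure to one concentration of compound in 96-well plates. Values under 10 count as active.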 A number with no mark means an inactive call. Active and inactive are the calls of the source.
# Tested on: SNB-75 CNS
# Test: NCI-60 one-dose screen, 48 h (100 = growth as untreated, 0 = no growth, -100 = all killed)
# Conditions: 10 µM unless noted
row,Compound,growth
1,Cc1c(C(=O)NCCC(=O)NO)sc2ncnc(Nc3ccc(F)c(Cl)c3)c12,97.5%
2,COc1cc2nc(-c3ccc(C(F)(F)F)cc3)cc(OCCCN3CCOCC3)c2cc1OC,-9.47% (active)
3,C=CCN1C(=O)/C(=C/C(=O)OC)S/C1=N\NC(=O)c1cc2ccc1/C=C\c1ccc(cc1)/C=C\2,78.1%

# Tested on: SNB-19 CNS
# Test: as above
# Conditions: 10 µM unless noted
row,Compound,growth
1,Cc1cc(C)c(S(=O)(=O)Oc2ccccc2[N+](=O)[O-])c(C)c1,33.1%
2,CCCOc1ccc(/C=N/Nc2cc(C)nc3ccc(Br)cc23)cc1,101%
3,COc1ccc2nc(-c3ccc(-c4noc(-c5cc(OC)c(OC)c(OC)c5)n4)cc3)[nH]c2c1,76.8%
4,CCCCCN1C=C/C(=C\C(=O)N(C)c2ccc(Oc3ccccc3)cc2)c2ccccc21,88.2%
5,COc1cc2oc(-c3cccc(C(=O)Nc4ccccc4)c3)cc(=O)c2c(O)c1OC,57.7%
6,c1ccc2c(-c3nccs3)c[nH]c2c1,98.1%
7,O=C(O)c1ccc(NCc2cn(-c3ccc(C(F)(F)F)cc3)nc2-c2ccc(C(=O)O)cc2)cc1,101%
8,NS(=O)(=O)c1ccc(CCN2C(=O)C=CC2=O)cc1,107%
9,C/C(=N\Nc1cc(C)nc2ccc(Br)cc12)c1ccc([N+](=O)[O-])cc1,75.7%
10,CCCCCCNC(=O)Oc1ccc(/C(=C(\C)c2ccccc2)c2ccc(OCCN3CCCCC3)cc2)cc1,74.6%
11,CCCNC(=O)Oc1ccc(/C(=C(\C)c2ccccc2)c2ccc(OCCCN(C)C)cc2)cc1,84.9%
12,O=C1c2ccccc2C(=O)c2c([N+](=O)[O-])ccc(Cl)c21,99.1%
13,O=C1Nc2cc(Cl)ccc2/C1=C\c1c(-c2ccc(F)cc2)nc2ccccn12,22.2%
14,CSc1nc2sc3cccc(Cl)c3n2c(=N)c1C#N,109%
15,Cc1cccc(C)c1N=c1oc2ccc(Cl)cc2nc1-c1ccccc1O,109%
16,C=C(C)[C@@H]1CC[C@]2(C(=O)N3CCN(C)CC3)CC[C@]3(C)[C@H](CC[C@@H]4[C@@]5(C)CC[C@H](OCCC#N)C(C)(C)[C@@H]5CC[C@]43C)[C@@H]12,95.9%
17,Cc1cc2nc3c4ccc(Br)cc4n(CCN(C)C)c3nc2cc1C,23.5%

row,Compound,growth
1,O=C(/C=C/c1ccc(Cl)cc1)c1ccc(NC(=O)N2CCN(c3cc4c(cc3F)c(=O)c(C(=O)O)cn4C3CC3)CC2)cc1,87.6%
2,CN(C)CCC(=O)c1ccc([N+](=O)[O-])cc1,107%
3,COc1ccc(-c2nc([C@@H](C)Sc3nc(N)cc(N)n3)c(C)s2)cc1OCCN1CCOCC1,91.3%
4,CCN1CCN(CCNc2nccc(-c3c(-c4cccc(OC)c4)nc4occn34)n2)S1(=O)=O,113%
5,NS(=O)(=O)c1ccc(CCN2C(=O)c3cc(Cl)c(Cl)cc3C2=O)cc1,109%
6,COc1ccc(-c2cnc3c(-c4cccc5cnccc45)cnn3c2)cc1,47.2%
7,N#C/C(=C\c1ccc(Cl)cc1)n1nnc2cc(F)c(F)cc21,34.5%
8,C=C1C(=O)O[C@H]2[C@H]1CC/C(CNC(=O)/C=C/c1ccccc1)=C\CC[C@@]1(C)O[C@@H]21,52.5%
9,COc1ccc(-c2nc(S(=O)(=O)c3ccccc3)c(S(=O)CC(=O)N3CCC(C)CC3)o2)cc1 (stereo unspecified),57.6%
10,COC(=O)/C=C1\S/C(=N\NC(=O)c2cc3ccc2/C=C\c2ccc(cc2)/C=C\3)N(c2ccccc2)C1=O,39.9%
11,O=C(c1nc2ccccc2[nH]1)C1C(c2ccc(Br)cc2)C2CC3CCCC[C@H]3N2[C@@]12C(=O)Nc1cc(Cl)ccc12 (stereo partly specified),49.8%
12,Oc1cccc(CCc2ccc(Oc3cc(CCc4cccc(O)c4)cc(O)c3O)cc2)c1,89%
13,NC(=NCCCOc1ccc(F)cc1)Nc1ccc(I)cc1,78.1%
14,CN(CCN(C)c1ccc(C(=N)N)cc1)c1ccc(C(=N)N)cc1,121%
15,COc1cc(C(=O)Nc2cc3c(cc2Oc2cc(C)cc(C)c2)C(=O)N(C)[C@@H](CC(=O)N(C)O)C(=O)N3)c(Br)c(OC)c1OC,-21.9% (active)
16,CCNC(=O)Oc1ccc(/C(=C(\C)c2ccccc2)c2ccc(OCCN3CCCCC3)cc2)cc1,79.4%
